Bioassay records (PubChem)
This is a sample that favours compounds with a hit; in the whole collection about 1.9% have one here.
zVAD death inh: inhibitors of zVAD-triggered necroptosis, primary screen, L929 cells. L929 zVAD necroptosis rescue, ATP luminescence, 24 h; with zVAD 60 µM. viability rescue, % at 10 µM. actives 0.38% (n = 220,000);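 active = activation, scaled between plate controls, above about 75%, limit read from the data; inactive = activation under that limit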;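 note: 0% = zVAD with DMSO and 100% = DMSO alone without zVAD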
HSF-1 act: HSF-1 activators, primary screen, NIH3T3-HGL cells, MG132 stress, luminescence, single point; AID 504408, 2011; actives 1.7% (n = 300,000); NIH3T3-HGL HSF-1 luciferase reporter, 8 h; 100% = twice DMSO control signal; activation, % at 9 µM;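 active = mean replicate activation of at least 50% with a set share of replicates each reaching 50%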;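 note: 0% = median of the neutral control wells and 100% = twice that signal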
Hsp70 act: Hsp70 transcriptional activators, primary screen, cell-based, HeLa, Hsp70 promoter luciferase, luminescence, 10 µM. actives 0.04% (n = 200,000). activation, % at 10 µM. HeLa Hsp70 promoter luciferase reporter; scaled: vehicle 0, proteasome-inhibitor control 100%;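 active = activation above the mean across all tested compounds plus 3 SD, cutoff set per campaign, cut at about 5.5% in these data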;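 note: 100% = MG132 at 30 µM as the positive control and 0% = DMSO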
TNF necrop inh: inhibitors of TNF-alpha triggered necroptosis, primary screen, cell-based, Jurkat FADD-/-, single concentration; actives 0.068% (n = 220,000); activation (protection from cell death), % at 10 µM; Jurkat FADD-/- TNF necroptosis rescue, ATP luminescence, 24 h; 0 = TNF only, 100 = no-TNF cells; AID 463075, 2010;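 active = activation, meaning protection from cell death, of at least 50% relative to plate controls; inactive = activation below 50%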;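 note: necroptosis triggered by 40 ng/mL TNF-alpha added together with compound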
* hit, by the source's call; . = no result given.

SMILES | zVAD death inh | HSF-1 act | Hsp70 act | TNF necrop inh
O=C(CSc1nccc(=O)[nH]1)Nc1cccc2ccccc12 | . | 3.8 | . | .
COc1cccc(CNc2ccc(F)c(Cl)c2)c1O | 0.1 | 75.4* | -0.3 | 2.2
O=C(Nc1cccc(NC(=O)c2cccc(Cl)c2)c1)c1cccnc1 | . | -11.1 | . | .
COc1ccc(OC)c(C2C(C(C)=O)=C(C)Nc3ncnn32)c1 (centres undefined) | . | 3.3 | . | .
O=C(NC(=S)Nc1cccc2cccnc12)c1ccccc1 | 0.3 | 30.9 | -0.2 | -1.6
Cc1cc(C)n2nc(N)c(N=Nc3cccc(Cl)c3)c2n1 | -0.1 | 55.9* | -0.1 | 0.3
Cc1cc(C)c(NC(=O)C(C)N2CCCCCC2)c(C)c1 (centres undefined) | . | 15.8 | . | .
O=C(NCc1cccnc1)c1ccc(NC(=O)c2cccc([N+](=O)[O-])c2)cc1 | 1.1 | 8.5 | -0.3 | -2.1
O=C(NCc1nnc(SCc2ccccc2)n1-c1ccccc1)C12CC3CC(CC(C3)C1)C2 | 4.6 | 90.5* | -0.3 | -0.3
CC(Nc1ccccc1)c1ccncc1 (centres undefined) | 8.8 | 4.8 | -0.5 | 15.9
N/C(=N\OC(=O)c1cccc2ccccc12)c1ccccn1 | -0.6 | 3.0 | . | -3.9
N/C(Cc1nc(-c2ccc(Br)cc2)cs1)=N\O | 1.9 | 55.0* | 0.0 | -1.2
COc1ccc(OC)c(NC(=O)C2CCN(C(=O)C3CC(=O)N(c4ccc(C)cc4)C3)CC2)c1 (centres undefined) | . | 5.7 | . | .
O=C(NCCc1ccccc1)c1n[nH]c2ccccc12 | 4.5 | 59.4* | 0.0 | 4.2
CC(=O)n1cc(C(C[N+](=O)[O-])SCCN)c2ccccc21 (centres undefined) | -0.1 | 58.9* | -0.3 | -12.2
CCOC(=O)c1c(S(=O)(=O)NCC(=O)N2CCN(c3ccc(OC)cc3)CC2)c(C)n(C)c1C | . | 8.9 | . | .
CC1C/C(=C/c2ccco2)C(=O)/C(=C/c2ccco2)C1 (centres undefined) | 0.3 | 2.4 | -0.5 | -1.9
COC(=O)c1ccc(CNC(=O)C2CCC(=O)N(C3CCCCCC3)C2)cc1 (centres undefined) | . | 13.7 | . | .
Cc1ccc(CC2SC(=Nc3ccccc3)N(c3ccccc3)C2=O)cc1 (centres undefined) | 1.6 | 59.2* | -0.5 | -0.8
O=C(Nc1ccc(NC(=S)NC(=O)c2ccccc2Cl)cc1)c1cccc(Cl)c1 | 1.5 | 55.8* | -0.1 | -6.9
COc1cc(/C=N/n2nnnc2N)ccc1OCC(N)=O | . | -39.2 | . | .
Cn1nc(C(=O)NCCc2ccc(S(N)(=O)=O)cc2)c2ccccc2c1=O | 0.0 | -6.4 | . | 0.2
Cc1ccnc(N2CCCC(C(=O)Nc3ccc(C)c(C)c3)C2)n1 (centres undefined) | . | 59.8* | . | .
Nc1cccn2c(-c3ccc(Cl)c(Cl)c3)cnc12 | 1.7 | 70.0* | 0.2 | -0.7
O=C(COc1ccccc1Cl)Nc1ccc(Cl)cn1 | 1.4 | 106.5* | -0.1 | 20.7
SMILES | zVAD death inh | HSF-1 act | Hsp70 act | TNF necrop inh
CCCCOC(=O)CCc1c(C)n[nH]c1C | 0.9 | 63.0* | . | 3.0
CC1=Nc2cc(C(=O)O)ccc2Sc2ccc(C)cc21 | 3.4 | 8.5 | -0.1 | -0.4
Cc1ccc(Cn2nc(C)c(NC(=O)CCCn3nc([N+](=O)[O-])c(Cl)c3C)c2C)cc1 | . | 36.6 | -0.3 | -0.1
CN(C(=O)c1ccccc1)c1nc2ccccc2s1 | -0.1 | 65.0* | -0.1 | -4.3
O=C1c2ccccc2NC(c2ccc(O)cc2)N1/N=C/c1ccc(O)cc1 (centres undefined) | 1.1 | 70.1* | 0.0 | -0.6
Cc1c(N=C2SCC(=O)N2/N=C/c2ccccc2Cl)c(=O)n(-c2ccccc2)n1C | -1.4 | 8.8 | -0.2 | -0.3
COc1ccc(C(=O)NCCSC2CCCCC2)cc1 | 1.8 | 51.2* | -0.3 | 1.6
CCN(CC)c1ccc(/C=N/N2CCN(Cc3ccccc3)CC2)cc1 | 3.2 | -0.2 | -0.1 | 2.1
Cc1cc(F)c(F)c(C(=O)N2CCN(C)CC2)c1Cl | -0.3 | -8.5 | -0.4 | -2.9
Cc1ccc(C)c2sc(N3CCN(C(=O)c4ccc([N+](=O)[O-])o4)CC3)nc12 | . | 17.1 | . | .
O=C(Nc1ccc2ccccc2c1)c1ccccc1F | . | 56.3* | . | .
COc1ccc(-n2cc(CNCCc3cscn3)c(-c3ccccc3Cl)n2)cc1 | -0.9 | 59.1* | -0.1 | 7.8
O=C(Nc1cccc2ccccc12)N1N=CCC1c1ccccc1 (centres undefined) | -0.3 | 35.2 | . | 64.4*
O=C(CCCn1cc([N+](=O)[O-])cn1)N1CCCCC1 | -0.5 | 2.5 | 0.1 | -0.2
Brc1ccccc1OCCCn1cnc2ccccc21 | 0.7 | 60.7* | 0.2 | 2.7
CC(C)(C)C(=O)/C(=C\c1ccc([N+](=O)[O-])cc1)n1cncn1 | 25.9 | -27.2 | 2.1 | -13.8
Clc1ccc(-c2nc(/C=N/N3CCOCC3)c3ccccn23)cc1 | -0.8 | 52.7* | -0.1 | -1.3
CC(C)c1ccc(OCC(=O)NC(=S)Nc2ccc3c4c(cccc24)CC3)cc1 | -0.1 | 67.9* | 0.2 | -0.9
Cc1nc2nc(-c3cccs3)[nH]c2cc1Br | . | 62.9* | . | .
Cc1c(-n2cc(C(=O)c3ccccc3O)cc(C#N)c2=O)c(=O)n(-c2ccccc2)n1C | -0.1 | 109.5* | 0.2 | 0.0
Clc1ccc(COn2c(-c3ccccc3)nc3ccccc32)cc1 | 0.3 | 15.9 | 0.2 | -7.1
CC(C)(C)OC(=O)N/N=C/c1ccc(Br)cc1 | 13.8 | 52.8* | 0.1 | -0.4
COc1ccc(CCNC(=O)c2ccc(CNS(=O)(=O)c3cccc(Cl)c3)cc2)cc1OC | 9.8 | 59.9* | -0.2 | 3.4
COCCOc1cnn(-c2cc(Oc3ccc(C)cc3)ncn2)c(=O)c1Cl | -0.5 | -5.7 | -0.6 | -1.3
Fc1ccc(Sc2ccccc2CNC2=NCCN2)cc1 | -0.2 | 55.3* | -0.5 | 1.1
SMILES | zVAD death inh | HSF-1 act | Hsp70 act | TNF necrop inh
O=S(=O)(c1ccccc1)N(C1=NCCS1)S(=O)(=O)c1ccccc1 | -0.3 | -13.4 | -0.2 | -0.5
O=C(Nc1cccc(NC(=O)c2cccs2)c1)c1ccc([N+](=O)[O-])o1 | 33.8 | 77.5* | . | -25.4
Cc1nn(-c2ccccc2)c(N)c1N=Nc1ccc2ccccc2c1 | . | 78.4* | 0.0 | 2.5
O=C(O)C1C2CCC(O2)C1C(=O)NCc1ccc(Cl)cc1 (centres undefined) | -0.2 | 11.2 | -0.2 | 1.2
COc1cccc(CNc2cccc(C(F)(F)F)c2)c1O | 0.7 | 7.2 | -0.4 | 0.3
Cc1ccc(-c2cc(-c3ccc(C)cc3O)[nH]n2)cc1 | . | 70.5* | . | .
N#C/C(=C\c1ccc(Cl)cc1)c1nc2ccccc2o1 | 1.8 | 74.8* | -0.3 | 1.8
Cc1cc(-c2ccc(Br)s2)nc(-n2cccc2)n1 | 2.0 | 1.1 | -0.2 | 0.8
O=C(NCCc1nc2ccccc2[nH]1)/C(=C/c1ccc(F)cc1)NC(=O)c1ccco1 | -0.2 | 63.9* | . | 0.5
CCOc1cc(N2CCOCC2)c(OCC)cc1NS(=O)(=O)c1cc(NC(C)=O)ccc1OC | . | -8.5 | . | .
CC(C)Cn1c([N+](=O)[O-])nc2c1c(=O)[nH]c(=O)n2C | -2.1 | -5.8 | . | 4.4
